In PubChem BioAssay AID720706 (Broad Institute, 2013):
Among all 350,000 compounds or so, about 5,500 (1.6%) were called active.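 The calls were made as follows: active = significant combined selectivity score with lowered wild-type GFP, culture density cut under 30%, mutant RFP and density less affected; inactive = any of these conditions unmet.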 The full list was thinned out, with actives kept by preference.

Assay: GFP drop in mixed WT/humanized-ribosome E. coli culture – GFP/RFP fluorescence, OD600, single point, bacterial rRNA inhibitor project, primary screen (AID 720706)
Conditions: E. coli WT GFP vs humanized-ribosome RFP mutants, 24 h; GFP signal change (wild-type ribosome): stronger effect = lower value, DMSO median 0, no signal -100; OD600 change: measured here: OD600 growth, DMSO median 0, no signal -100; RFP signal change: measured here: RFP humanized mutant strains, DMSO median 0, no signal -100, concentration not given here

| SMILES | GFP signal change (wild-type ribosome) | OD600 change [%] | RFP signal change [%] |
| --- | --- | --- | --- |
| COc1ccc(NC(=O)N(C)C[C@@H]2OCCCC[C@@H](C)Oc3ccc(NS(=O)(=O)c4cn(C)cn4)cc3C(=O)N([C@@H](C)CO)C[C@H]2C)cc1 | -1.24% (inactive) | -4.49 | 0.792 |
| COCCn1c(=O)[nH]c(=O)c2cc(C(=O)c3cc(OC)ccc3O)cnc21 | -0.725% (inactive) | -0.37 | 12.8 |
| COc1ccc(-c2cc(=O)oc3cc(OC(C)C(=O)Nc4ccc(CN5CCOCC5)cc4)ccc23)cc1 (configuration not stated) | -20% (active) | -14.2 | 3.54 |
| COc1ccc2c3c(n(C)c2c1)[C@@H](CO)N(S(C)(=O)=O)CC31CCN(C(=O)C2CCC2)CC1 | -4.54% (inactive) | -7.74 | -2.66 |
| CN(C)Cc1cn(CC[C@H]2CC[C@H](NS(=O)(=O)c3ccccc3)[C@@H](CO)O2)nn1 | -1.38% (inactive) | 8.8 | -1.73 |
| COc1ccc(NC(=O)N(C)C[C@@H]2Oc3ccc(NS(=O)(=O)c4ccc(Cl)cc4)cc3C(=O)N([C@H](C)CO)C[C@@H]2C)cc1 | -1.87% (inactive) | -3.81 | 4.46 |
| O=C(COC(=O)Cc1ccc(Br)cc1)Nc1c(F)c(F)c(F)c(F)c1F | -24.2% (active) | -11.5 | 3.44 |
| COC(=O)c1ccc(CSc2nc3ccccc3c(=O)n2-c2cccc(OC)c2)o1 | 1.15% (inactive) | -0.729 | 0.461 |
| CCC(=O)N1[C@@H](CO)[C@@H](c2ccccc2)C12CN(C(=O)c1cnccn1)C2 | -1.97% (inactive) | -9.38 | 1.42 |
| CC(=O)Nc1ccc(S(=O)(=O)N2CCN(c3ccc([N+](=O)[O-])c(NCCN4CCOCC4)c3)CC2)cc1 | -2.32% (inactive) | 3 | 1.54 |
| C/C=C/c1cnc2c(c1)C(=O)N([C@H](C)CO)C[C@H](C)[C@@H](CN(C)CC1CCOCC1)O2 | 7.65% (inactive) | 16.9 | -1.32 |
| O=C(N[C@@H](Cc1ccccc1)C(=O)OCc1ccccc1)c1nc[nH]c1C(=O)N[C@@H](Cc1ccccc1)C(=O)OCc1ccccc1 | 8.68% (inactive) | 15.5 | -0.702 |
| Cc1coc2cc3oc(=O)c(CCC(=O)O)c(C)c3cc12 | -8.99% (inactive) | -10.5 | 3.81 |
| C/C=C/c1ccc([C@H]2[C@@H](CO)N(C(=O)Cc3ccncc3)[C@@H]2CNC(C)=O)cc1 | 1.54% (inactive) | 6.92 | -0.347 |
| COc1ccc(C2/C(=C(/O)c3ccccc3)C(=O)C(=O)N2C)c(OC)c1 (configuration not stated) | -2.38% (inactive) | 2.38 | -3.31 |
| Cc1nn(-c2ccccc2)c(Cl)c1/C=C/C(=O)c1ccc(O)cc1 | -25.9% (active) | -19.6 | -0.656 |
| O=C(NCCS(=O)(=O)N1CCN(c2ccccc2)CC1)c1ccco1 | -1.63% (inactive) | -7.54 | -1.71 |
| O=C(NCC[C@@H]1CC[C@@H](NC(=O)C2CCCC2)[C@H](CO)O1)c1cnccn1 | 3.79% (inactive) | 7.83 | -1.44 |
| COCC#Cc1ccc([C@@H]2[C@@H](CO)N3CCCCN(C(=O)COC)C[C@@H]23)cc1 | 4.36% (inactive) | 1.27 | -1.64 |
| Cc1ccc(S(=O)(=O)N2CCN(c3ccccc3)CC2)cc1C | -16.3% (inactive) | -15.2 | -8.46 |

| SMILES | GFP signal change (wild-type ribosome) | OD600 change [%] | RFP signal change [%] |
| --- | --- | --- | --- |
| Cc1onc(-c2c(F)cccc2Cl)c1C(=O)Nc1cccc(S(=O)(=O)N2CCCCC2)c1 | -6.88% (inactive) | -20.2 | -1.93 |
| O=C(/C=C/c1ccc2c(c1)OCCO2)c1ccc(O)cc1 | -19.8% (active) | -11.6 | 6.75 |
| O=C(Nc1nnc(Cc2ccc(Cl)cc2)s1)c1ccncc1 | -25.9% (active) | 0.397 | 10.4 |
| CCOC(=O)c1sc(/N=C/C2=C(O)CC(C)(C)CC2=O)c(C(=O)OCC)c1C | -22.9% (active) | -5.5 | -2.5 |
| CS(=O)(=O)N(CC(=O)N1CCN(Cc2ccccc2)CC1)c1ccc2c(c1)OCCO2 | 3.15% (inactive) | 8.73 | -8.62 |
| O=C(NCCN1CCCCC1)[C@@H]1N[C@@H]2c3ccc(-c4ccccc4)c(=O)n3C[C@@H]2[C@H]1CO | -1.4% (inactive) | 4.26 | -4 |
| CC1CCN(C(=S)NC(=O)c2ccccc2Br)CC1 | 6.21% (inactive) | 4.62 | -0.105 |
| C[C@@H]1CN([C@@H](C)CO)S(=O)(=O)c2ccc(C#C[C@@H](C)O)cc2O[C@@H]1CN(C)C(=O)Cc1ccccn1 | 3.39% (inactive) | 0.98 | -0.13 |
| O=C(CCc1ccccc1)Nc1ncc([N+](=O)[O-])s1 | -42.5% (active) | -20.7 | 2.67 |
| O=C(Nc1cccc(Cl)c1)N1C[C@@H]2[C@H](c3ccccc31)[C@H](CO)N2C(=O)C1CC1 | -55.8% (inactive) | -75.7 | -10.1 |
| C[C@H]1CCCCO[C@H](CN(C)CC2CCCCC2)[C@@H](C)CN([C@@H](C)CO)C(=O)c2cc(NS(=O)(=O)c3ccc(Cl)cc3)ccc2O1 | -56.3% (inactive) | -77.3 | -17.5 |
| CCNC(=O)Nc1ccc2c(c1)C(=O)N(C)[C@H]1CC[C@H](CC(=O)NCC3CCCCC3)O[C@@H]1CO2 | -0.861% (inactive) | -5.67 | 0.251 |
| C[C@@H]1CN([C@H](C)CO)C(=O)c2cccc(NC(=O)CCCCCC(=O)Nc3ccccc3N)c2O[C@H]1CN(C)CC1CCCCC1 | -16.1% (inactive) | -30.3 | -6.11 |
| O=C(Cc1ccc(Cl)cc1)NC(=S)Nc1ccccc1O | 6.71% (inactive) | -1.88 | 5.02 |
| CCCn1c(=S)[nH]c2ccc(C(F)(F)F)cc21 | -39% (active) | -18.3 | -4.67 |
| Cc1ccc(S(=O)(=O)Nc2ccc3c(c2)C(=O)N([C@@H](C)CO)C[C@@H](C)[C@@H](CN(C)Cc2ccc(C(=O)Nc4ccccc4N)cc2)O3)cc1 | -3.29% (inactive) | -1.98 | 14 |
| O=C(NNc1cc(Cl)cc(Cl)c1)c1c(F)cccc1Cl | -4.44% (inactive) | -4.42 | -0.438 |
| CNC[C@H]1Oc2ccc(NC(=O)NC(C)C)cc2C(=O)N(C)C[C@@H]1C | 4.42% (inactive) | 7.25 | 0.095 |
| COc1ccccc1NC(=O)N1CC(=O)N2[C@@H](CO)[C@H](c3ccc(C#CC4CC4)cc3)[C@@H]2C1 | -2.35% (inactive) | -11.8 | 0.376 |
